PubChem BioAssay

Experiment: binders from COS7 lysate, DM2A8 probe, primary screen, torsin A project, cell lysate, small-molecule microarray, fluorescence 635/667 (AID 1065)
Details: higher = more signal, COS7 lysate expressing mutant human TOR1A

Row | Compound | composite z-score
1 | COCC(=C=CC[C@@H](O)c1ccccc1OCCO)C[C@@H](O)c1ccccn1 | 0.663
2 | COc1ccc([Si](C)(C)[C@H]2[C@H](CCO)O[C@@]3(C(=O)N(Cc4cccc(N5CCOC5=O)c4)c4ccccc43)[C@@H]2C)cc1 | -0.16
3 | COC(=O)C(CC#Cc1ccc2c(c1)[C@]1(C(=O)N2)[C@H](C(=O)N2CCc3cc(OC)c(OC)cc3C2)[C@H]2C(=O)O[C@H](c3ccccc3)[C@H](c3ccccc3)N2[C@@H]1c1ccc(O)cc1)C(=O)OC | 0.305
4 | COc1ccc([Si](C)(C)[C@H]2[C@H](CCn3cc(CCO)nn3)O[C@@]3(C(=O)N(Cc4cccc(N5C(=O)c6cccc7cccc5c67)c4)c4ccccc43)[C@@H]2C)cc1 | 0.603
5 | C[C@H]1ON(c2ccccc2)[C@@H](c2ccccc2)[C@@H]1C(=O)N1C(=O)OC[C@@H]1c1ccccc1 | -0.111
6 | COc1ccc(C#Cc2ccc3c(c2)[C@]2(C(=O)N3)[C@H](C(=O)O)[C@H]3C(=O)O[C@H](c4ccccc4)[C@H](c4ccccc4)N3[C@@H]2c2ccc(OCCO)cc2)cc1 | 0.959
7 | C=CCC(OC(C)=O)[C@@H]1[C@@H](N(Cc2ccc(-c3ccccc3)cc2)C(=O)Cc2ccc(OC)cc2)c2cc(OCCCO)ccc2N1C(=O)c1ccc(-c2ccccc2)cc1 (stereo not given in full) | 0.253
8 | Cc1ccc(S[C@]2(C(=O)NCC(C)C)CC(=O)N(C3CCCCC3)[C@@H]2c2ccc(CO)cc2I)cc1 | 0.0044
9 | COC(=O)C(CC#Cc1ccc2c(c1)[C@]1(C(=O)N2)[C@H](c2ccc(OCCO)cc2)N2[C@H](c3ccccc3)[C@H](c3ccccc3)OC(=O)[C@H]2[C@@H]1C(=O)O)C(=O)OC | 0.831
10 | [N-]=[N+]=NCc1ccccc1C[C@@]1(C(=O)NCCN2CCOCC2)N=C(c2ccc(OCCCO)cc2)O[C@@H]1c1ccccc1CN=[N+]=[N-] | 0.69
11 | C[C@]12C(=O)N(CCCO)[C@@H]3C(=O)N(c4ccc(Cl)cc4)CC=CC31O[C@@H]1/C=C\CCCOC(=O)C12 (stereo not given in full) | -0.549
12 | CCCCC(O)C1C=CC2C(=O)N(Cc3ccccc3)C(=O)C2N1n1cnnc1 (stereo not given) | 0.095
13 | Cc1ccccc1C(O)C1C=CC2C(=O)N(C)C(=O)C2N1Nc1ccc([N+](=O)[O-])cc1[N+](=O)[O-] (stereo not given) | 0.14
14 | COCCOC(=O)N1C(=O)[C@@]2(c3cc(C#Cc4ccc(OC)cc4)ccc31)[C@H](C(=O)N1CCc3cc(OC)c(OC)cc3C1)[C@H]1C(=O)O[C@H](c3ccccc3)[C@H](c3ccccc3)N1[C@@H]2c1ccc(OCCO)cc1 | 0.454
15 | O=c1c2ccc(Br)cc2nc(-c2ccccc2)n1Cc1cccc(O)c1 | 2.81
16 | Cc1ccc(S[C@]2(C(=O)NCCN3CCOCC3)CC(=O)N(C3Cc4ccccc4C3)[C@@H]2c2ccc(CO)cc2)cc1 | 1.32
17 | C=CC[C@@]1(C(=O)NCCN2CCOCC2)N=C(c2ccc(OCCCO)cc2)O[C@@H]1c1ccccc1 | 1.64
18 | C[C@H]1NC(=O)C([C@@H](C)OCc2ccccc2)NC(=O)[C@@]23C(=O)N[C@@H](Cc4ccccc4)C2[C@H](C)[C@@]2(C)O[C@H]2C3/C=C/CC/C=C/CNC1=O (stereo not given in full) | 0.245

Row | Compound | composite z-score
19 | C/C=C/[C@@H](CCn1cc([C@H](O)c2ccccc2)nn1)[Si](C)(C)c1ccc(OC)cc1 | 1.28
20 | CCCC=C(CCC)[C@@H](NC(=O)Cc1ccccc1)c1ccc(C(=O)OC)cc1 | -0.0985
21 | C=C(COC)/C(=C/C[C@@H](OC(=O)c1ccncc1)c1cccc(OCCO)c1)c1cc(C(=O)OC)ccc1OC | 0.525
22 | COc1cc(NN2C(C(O)c3ccc(I)cc3)C=CC3C(=O)N(C)C(=O)C32)cc(OC)c1OC (stereo not given) | -0.363
23 | COCCCNC(=O)[C@@]1(Cc2ccccc2CN=[N+]=[N-])N=C(c2ccc(OCCCO)cc2)O[C@H]1c1ccccc1N=[N+]=[N-] | 1.06
24 | O=C(CS)NCCCCCNC(=O)[C@@H]1C[C@@H]2C(=O)N3CCC[C@H]3C(=O)N2[C@@H]1c1ccc(O)cc1 | 0.282
25 | Cc1cc(C)c(C(O)C2C=CC3C(=O)N(c4ccccc4)C(=O)C3N2Nc2ccc([N+](=O)[O-])cc2)c(C)c1 (stereo not given) | 0.129
26 | C=C[C@H](C)[C@H](OC(=O)Nc1ccc(SC)cc1)c1ccc(O)c2ccccc12 | -0.0235
27 | COC(=O)C(CC#Cc1ccc2c(c1)[C@]1(C(=O)N2)[C@H](C(=O)N2CCc3cc(OC)c(OC)cc3C2)[C@H]2C(=O)O[C@H](c3ccccc3)[C@H](c3ccccc3)N2[C@@H]1c1ccc(OCCO)cc1)C(=O)OC | 1.53
28 | COC(=O)[C@@]1(Cc2ccc(OC)cc2)[C@H]2c3cc(C(=O)N4CCCC4)n(CCc4ccc(O)c(OC)c4)c3C[C@H]2CN1C(=O)c1ccccc1 | -0.336
29 | O=C1N(CCS(=O)(=O)c2ccccc2)Cc2ccccc2C[C@@]12COC(c1ccc(OCCCO)cc1)=N2 | 0.667
30 | CC(C)C[C@H]1NC(=O)[C@H](C)NC(=O)[C@@]23C(=O)N[C@@H](Cc4ccccc4)C2[C@H](C)[C@@]2(C)O[C@H]2C3/C=C/C/C=C\CNC1=O (stereo not given in full) | 0.366
31 | COc1ccc([Si](C)(C)[C@H]2[C@H](CC(=O)N3CCC[C@H]3CO)O[C@@]3(C(=O)N(Cc4ccc(N5C(=O)c6cccc7cccc5c67)cc4)c4ccccc43)[C@@H]2C)cc1 | 0.623
32 | COc1cccc(C)c1NC(=O)O[C@H]1[C@H](OC(=O)Nc2ccccc2)[C@H](OC(=O)Nc2ccccc2)[C@@H](OC)O[C@@H]1CO | 0.559
33 | C=CCC(OC(C)=O)[C@@H]1[C@@H](N(Cc2ccc(-c3ccccc3)cc2)C(=O)c2cccc3ccccc23)c2cc(OCCCO)ccc2N1C(=O)c1ccc2ccccc2n1 (stereo not given in full) | 0.113
34 | O=C1O[C@H](c2ccccc2)[C@H](c2ccccc2)N2[C@H]1[C@@H](C(=O)N1CCN(c3ncccn3)CC1)[C@]1(C(=O)Nc3ccc(C#CCCO)cc31)[C@H]2c1ccc(OCCO)cc1 | 1.26
35 | COC(=O)[C@@]1(Cc2ccccc2N=[N+]=[N-])N=C(c2ccc(OCCCO)cc2)O[C@H]1c1ccccc1 | 0.748
